From PubChem BioAssay (NCI)
The panel holds about 79,000 compounds, 15% with a hit somewhere; the sample as a whole holds those more often. Activity calls are given as the source filed them. Cut-off read from the data, not from the text of the source: active = growth inhibition above about 70%; inactive = the rest.

Tests used:
[1] = NCI Yeast Anticancer Drug Screen. Data for the rad52 strain (AID 147);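 note: 0% = growth of vehicle-treated control cultures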; conditions: S. cerevisiae rad52 mutant growth inhibition, active compounds read high
In short: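 Here a repair-compromised yeast strain receives each compound; its growth is then quantified and normalised to vehicle-only controls.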

[2] = NCI Yeast Anticancer Drug Screen. Data for the wt1 strain (AID 149);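 note: 0% = growth of vehicle-treated wt1 cultures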; conditions: S. cerevisiae wt1 strain (SPY 50644) growth inhibition, active compounds read high
In short: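 Readout: yeast growth inhibition, normalised to vehicle controls, in the wt1 strain exposed to test compounds.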

[3] = NCI Yeast Anticancer Drug Screen. Data for the rad50EPP+ strain (AID 151);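 note: 0% = growth of vehicle-treated control cultures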; conditions: S. cerevisiae rad50 mutant strain, active compounds read high
In short: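 Read-out is yeast growth inhibition relative to vehicle; cells used were the rad50EPP+ strain.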

[4] = NCI Yeast Anticancer Drug Screen. Data for the mgt1 strain (AID 153); conditions: S. cerevisiae mgt1 mutant growth inhibition, active compounds read high
In short: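 Measured: inhibition of mgt1 yeast growth by compound, normalized to vehicle-treated cultures.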

[5] = NCI Yeast Anticancer Drug Screen. Data for the rad50 strain (AID 155);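 note: 0% = growth of vehicle-only cultures of the same strain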; conditions: S. cerevisiae rad50 strain growth inhibition, active compounds read high
In short: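 Compounds were tested on a yeast strain with an engineered DNA damage repair alteration; the reported value is growth inhibition normalised to vehicle treatment.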

[6] = NCI Yeast Anticancer Drug Screen. Data for the mec2-1 strain (AID 157); conditions: S. cerevisiae mec2-1 strain, active compounds read high
In short: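 Using mec2-1 yeast: add compound, measure growth, express inhibition versus vehicle-treated cultures.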

[7] = NCI Yeast Anticancer Drug Screen. Data for the rad14 strain (AID 159);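 note: 0% = growth of vehicle-treated control cultures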; conditions: S. cerevisiae rad14 strain growth inhibition, active compounds read high
In short: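 Compound-treated yeast with a defined DNA-repair lesion; growth inhibition normalised to vehicle-treated cultures.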

[8] = NCI Yeast Anticancer Drug Screen. Data for the sgs1 mgt1 strain (AID 161);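 note: 0% = growth of cultures given vehicle only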; conditions: S. cerevisiae sgs1 mgt1 strain, active compounds read high
In short: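 Compounds are added to genetically altered yeast, and growth is compared with cultures given vehicle alone to give percent inhibition.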

[9] = NCI Yeast Anticancer Drug Screen. Data for the CLN2oe strain (AID 163);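 note: 0% = growth of vehicle-only control cultures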; conditions: S. cerevisiae CLN2oe strain, active compounds read high
In short: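 Whole-cell yeast growth assay. A strain engineered for altered cell-cycle control received compound, and inhibition relative to vehicle-treated cultures was recorded.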

[10] = NCI Yeast Anticancer Drug Screen. Data for the cln2 rad14 strain (AID 165);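 note: 0% = growth equal to vehicle treated cultures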; conditions: S. cerevisiae cln2 rad14 strain, active compounds read high
In short: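 Yeast strain cln2 rad14, bearing defects in cell cycle control and DNA repair, serves as the test system; values reflect growth inhibition compared with vehicle.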

[11] = NCI Yeast Anticancer Drug Screen. Data for the bub3 strain (AID 167); conditions: S. cerevisiae bub3 mutant strain, active compounds read high
In short: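 Growth of a checkpoint-deficient yeast mutant is measured after compound exposure. Values represent inhibition relative to vehicle.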

[12] = NCI Yeast Anticancer Drug Screen. Data for the wt2 strain (AID 169);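 note: 0% = growth of vehicle-treated yeast cultures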; conditions: S. cerevisiae wt2 strain growth inhibition, active compounds read high
In short: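 Treated yeast vs. vehicle-treated yeast: growth inhibition determined.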

[13] = NCI Yeast Anticancer Drug Screen. Data for the mlh1 strain (AID 171);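 note: 0% = growth of vehicle-treated control cultures of the same strain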; conditions: S. cerevisiae mlh1 strain growth inhibition, active compounds read high
In short: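 A yeast strain with a defined genetic lesion serves as the test organism. Cultures receive compound or vehicle, and growth is measured.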

[14] = NCI Yeast Anticancer Drug Screen. Data for the sgs1 strain (AID 173);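 note: 0% = growth of vehicle-only control cultures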; conditions: S. cerevisiae sgs1 mutant, active compounds read high
In short: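 A genetically defined yeast mutant is incubated with the test compound, and its growth is compared to that of the same strain given vehicle.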

[15] = NCI Yeast Anticancer Drug Screen. Data for the mlh1 rad18 strain (AID 175); conditions: S. cerevisiae mlh1 rad18 strain growth inhibition, active compounds read high
In short: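 Steps: expose repair-defective yeast to compound; measure growth; express inhibition against vehicle-treated controls.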

[16] = NCI Yeast Anticancer Drug Screen. Data for the rad18 strain (AID 177); conditions: S. cerevisiae rad18 mutant growth inhibition, active compounds read high
In short: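 Measured value is growth inhibition of a yeast strain bearing a DNA repair alteration, referenced to vehicle-treated cells.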

[17] = at 5.0 µM (retest, dose inferred, filed as 0.5)
[18] = at 50.0 µM (retest, dose inferred, filed as 5.0)

Measured: growth inhibition

Oc1[nH]c2ccccc2c1N=NC(=S)N1CCCCC1
active: [1]; at 33.0 µM 97% | [1]; at 100.0 µM 98% | [2]; at 33.0 µM 90% | [2]; at 100.0 µM 98% | [4]; at 33.0 µM 97% | [4]; at 100.0 µM 99% | [5]; at 33.0 µM 97% | [5]; [18] 99% | [5]; at 50.0 µM 75.5% | [5]; at 100.0 µM 98% | [6]; at 33.0 µM 97% | [6]; [18] 98% | [6]; at 50.0 µM 80.4% | [6]; at 100.0 µM 99% | [7]; at 33.0 µM 97% | [7]; at 100.0 µM 99% | [8]; [18] 99% | [8]; at 50.0 µM 87% | [9]; at 33.0 µM 98% | [9]; at 100.0 µM 99% | [10]; [18] 99% | [10]; at 50.0 µM 84.8% | [11]; at 33.0 µM 91% | [11]; [18] 99% | [11]; at 50.0 µM 90.3% | [11]; at 100.0 µM 96% | [12]; at 33.0 µM 94% | [12]; at 100.0 µM 99% | [13]; at 33.0 µM 96% | [13]; at 100.0 µM 98% | [14]; at 33.0 µM 99% | [14]; at 100.0 µM 99% | [15]; [18] 99% | [15]; at 50.0 µM 86.5% | [16]; at 33.0 µM 89% | [16]; at 100.0 µM 97%
inactive: [1]; at 1.2 µM 6% | [1]; at 3.7 µM 11% | [1]; at 11.0 µM 19% | [2]; at 1.2 µM -1% | [2]; at 3.7 µM 0% | [2]; at 11.0 µM 4% | [3]; at 1.2 µM 6% | [3]; at 3.7 µM 16% | [3]; at 11.0 µM 28% | [3]; at 33.0 µM 39% | [3]; at 100.0 µM 58% | [4]; at 1.2 µM 0% | [4]; at 3.7 µM 1% | [4]; at 11.0 µM 23% | [5]; at 1.2 µM 5% | [5]; at 3.7 µM 11% | [5]; [17] 11% | [5]; at 11.0 µM 13% | [6]; at 1.2 µM 4% | [6]; at 3.7 µM 6% | [6]; [17] 41% | [6]; at 11.0 µM 23% | [7]; at 1.2 µM 4% | [7]; at 3.7 µM -3% | [7]; at 11.0 µM 9% | [8]; [17] -8% | [9]; at 1.2 µM 2% | [9]; at 3.7 µM -4% | [9]; at 11.0 µM 20% | [10]; [17] 0% | [11]; at 1.2 µM -1% | [11]; at 3.7 µM 5% | [11]; [17] -18% | [11]; at 11.0 µM 15% | [12]; at 1.2 µM 5% | [12]; at 3.7 µM 6% | [12]; at 11.0 µM 13% | [13]; at 1.2 µM 4% | [13]; at 3.7 µM 4% | [13]; at 11.0 µM 16% | [14]; at 1.2 µM 14% | [14]; at 3.7 µM 16% | [14]; at 11.0 µM 28% | [15]; [17] 22% | [16]; at 1.2 µM 5% | [16]; at 3.7 µM 9% | [16]; at 11.0 µM 24%

CSc1nc(C)c(CCOC(C)=O)c(N=P(c2ccccc2)(c2ccccc2)c2ccccc2)n1
active: [1]; at 100.0 µM 92% | [2]; at 100.0 µM 92% | [4]; at 100.0 µM 90% | [5]; at 50.0 µM 92.2% | [5]; at 100.0 µM 90% | [6]; at 50.0 µM 94.3% | [6]; at 100.0 µM 90% | [7]; at 100.0 µM 87% | [8]; at 50.0 µM 96.5% | [9]; at 100.0 µM 77% | [10]; [18] 86% | [10]; at 50.0 µM 74.8% | [11]; [18] 93% | [11]; at 50.0 µM 95.6% | [11]; at 100.0 µM 92%
inactive: [1]; at 1.2 µM 10% | [1]; at 3.7 µM 4% | [1]; at 11.0 µM -3% | [1]; at 33.0 µM -9% | [2]; at 1.2 µM 9% | [2]; at 3.7 µM 5% | [2]; at 11.0 µM -2% | [2]; at 33.0 µM -3% | [3]; at 1.2 µM 12% | [3]; at 3.7 µM 5% | [3]; at 11.0 µM 1% | [3]; at 33.0 µM 1% | [3]; at 100.0 µM 13% | [4]; at 1.2 µM 10% | [4]; at 3.7 µM 2% | [4]; at 11.0 µM -2% | [4]; at 33.0 µM -15% | [5]; at 1.2 µM 7% | [5]; at 3.7 µM -8% | [5]; [17] 16% | [5]; at 11.0 µM -21% | [5]; at 33.0 µM -1% | [5]; [18] 42% | [6]; at 1.2 µM 12% | [6]; at 3.7 µM 8% | [6]; [17] -14% | [6]; at 11.0 µM 1% | [6]; at 33.0 µM 1% | [6]; [18] 3% | [7]; at 1.2 µM 9% | [7]; at 3.7 µM 2% | [7]; at 11.0 µM -4% | [7]; at 33.0 µM -5% | [8]; [17] -2% | [8]; [18] 22% | [9]; at 1.2 µM 18% | [9]; at 3.7 µM 10% | [9]; at 11.0 µM 0% | [9]; at 33.0 µM 3% | [10]; [17] 3% | [11]; at 1.2 µM 4% | [11]; at 3.7 µM 6% | [11]; [17] 10% | [11]; at 11.0 µM 3% | [11]; at 33.0 µM 3%
